Measured values reported in PubChem BioAssay (NCATS).
Inconclusive results are not listed. Calls of active or inactive are those of the source. Calls follow the shape of the dose curve; as a rule, active = well fitted cell-killing curve with a large enough effect; inconclusive = small, poorly fitted or top-dose-only effect; inactive = flat fitted curve, though single readings scatter.

assay: qHTS of pediatric cancer cell lines to identify multiple opportunities for drug repurposing: Primary screen for TC32 cells (AID 1347089); settings: TC32 Ewing sarcoma viability, CellTiter-Glo luminescence, 48 h; series mostly up to 45.8 µM; activity change, negative = cytotoxic: at the top concentration; also: % is scaled to controls: 0 for no effect and ±100 for the full control effect; nearly all actives have a fitted effect of over 60% in size
In short: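 Luminescent ATP read-out (CellTiter-Glo) of metabolically active TC32 cells after 48 h exposure. Concentration-response curves came from 11-point (MIPE, 0.78 nM–46 µM) or 8-point (NPC, 0.59 nM–46 µM) primary titrations; follow-up used 11 points.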

Row | Compound | activity change, negative = cytotoxic
1 | Cn1cc(-c2ccc3ncc(Cc4ccc5ncccc5c4)n3n2)cn1 | 19% (inactive)
2 | C=C(C)[C@@H]1CC[C@]2(C)CC[C@]3(C)[C@H](CC[C@@H]4[C@@]5(C)CC[C@H](O)C(C)(C)[C@H]5CC[C@]43C)[C@@H]12 | 0% (inactive)
3 | CC(C=CC=C(C)C=CC1=C(C)CCCC1(C)C)=CC=CC=C(C)C=CC=C(C)C=CC1=C(C)CCCC1(C)C | -6.89% (inactive)

assay: qHTS of pediatric cancer cell lines to identify multiple opportunities for drug repurposing: Primary screen for DAOY cells (AID 1347090); settings: DAOY medulloblastoma viability, CellTiter-Glo luminescence, 48 h; series mostly up to 46 µM; activity change, negative = cytotoxic: at the top concentration; also: nearly all actives have a fitted effect of over 55% in size; also: potency is read from the fitted curve at half-maximal effect;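 as to activity change, negative = cytotoxic: plate controls were DMSO for no effect and bortezomib for full effect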
In short: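 Viability measured as metabolically active cells via CellTiter-Glo luminescence following 48 hours of compound exposure, 11-point dilutions in confirmatory testing. 500-1,000 cells/well plated 5 hours before dosing; controls were DMSO and 2.3 µM bortezomib.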

Row | Compound | activity change, negative = cytotoxic | Potency
4 | CON=C(C(=O)N[C@@H]1C(=O)N2C(C(=O)O)=C(CSC(=O)c3ccco3)CS[C@H]12)c1csc(N)n1 | -23.9% (inactive) | 
5 | COc1cc2c(Nc3ccc(Cl)c(Cl)c3F)ncnc2cc1OCC1C[C@@H]2CN(C)C[C@H]2C1 |  | 935 nM (active)
6 | CCn1c(=O)c2c(nc(C=Cc3ccc(OC)c(OC)c3)n2C)n(CC)c1=O | -15.4% (inactive) | 
7 | CC[C@H]1OC(=O)[C@H](C)[C@@H](O[C@H]2C[C@@](C)(OC)[C@@H](O)[C@H](C)O2)[C@H](C)[C@@H](O[C@@H]2O[C@@H](C)C[C@H](N(C)C)[C@@H]2O)[C@](C)(O)C[C@@H](C)C(=O)[C@H](C)[C@@H](O)[C@]1(C)O | -9.78% (inactive) | 
8 | Cc1nc(NC(=O)N2CCC[C@@H]2C(N)=O)sc1-c1ccnc(C(C)(C)C(F)(F)F)c1 |  | 7430 nM (active)
9 | C#Cc1cccc(Nc2ncnc3cc(OCCOC)c(OCCO)cc23)c1 |  | 3720 nM (active)
10 | O=C(Nc1ccc(Oc2ccnc3[nH]ccc23)c(F)c1)c1cccn(-c2ccc(F)cc2)c1=O | -12% (inactive) | 
11 | O=C(O)C[C@H](O)C[C@H](O)C=Cc1c(C2CC2)nc2ccccc2c1-c1ccc(F)cc1 |  | 1180 nM (active)
